Screening results as filed in PubChem.
KCNQ2 block – inhibitors of rat KCNQ2 potassium channel; AID 2156; O88943; CHO-K1 KCNQ2, FluxOR thallium flux, 20 min; stronger effect = lower value; B-score at 10 µM; 1.1% of 310,000 active;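 active means fluorescence ratio B-score at most minus 3 library SDs, with starting brightness B-score within 2 library SDs, cut at about -5.5 in these data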
Target sequence (O88943 whole entry, looked up): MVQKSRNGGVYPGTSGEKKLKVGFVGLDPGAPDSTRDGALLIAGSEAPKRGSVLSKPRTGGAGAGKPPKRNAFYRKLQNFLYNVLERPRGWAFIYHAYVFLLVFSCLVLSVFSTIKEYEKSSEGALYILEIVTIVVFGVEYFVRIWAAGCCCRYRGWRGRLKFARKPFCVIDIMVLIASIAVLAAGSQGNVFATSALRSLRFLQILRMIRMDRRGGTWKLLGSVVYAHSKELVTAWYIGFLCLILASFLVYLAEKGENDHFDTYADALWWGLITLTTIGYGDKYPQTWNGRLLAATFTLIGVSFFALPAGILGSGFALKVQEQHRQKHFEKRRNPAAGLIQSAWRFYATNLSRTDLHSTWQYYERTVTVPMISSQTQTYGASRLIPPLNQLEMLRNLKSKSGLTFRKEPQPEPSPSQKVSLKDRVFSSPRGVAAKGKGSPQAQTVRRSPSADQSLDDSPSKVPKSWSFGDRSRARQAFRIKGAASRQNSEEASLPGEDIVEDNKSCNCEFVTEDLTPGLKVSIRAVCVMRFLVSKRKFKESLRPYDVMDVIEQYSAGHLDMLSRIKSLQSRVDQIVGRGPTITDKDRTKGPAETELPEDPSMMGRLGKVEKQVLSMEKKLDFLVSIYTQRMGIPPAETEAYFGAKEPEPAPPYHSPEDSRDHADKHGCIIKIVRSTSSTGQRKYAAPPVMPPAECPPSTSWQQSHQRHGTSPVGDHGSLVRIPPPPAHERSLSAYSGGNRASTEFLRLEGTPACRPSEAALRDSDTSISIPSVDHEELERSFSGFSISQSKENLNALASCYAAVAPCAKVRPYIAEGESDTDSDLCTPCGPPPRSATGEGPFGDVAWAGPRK
KCNQ2 enhance – enhances the rat KCNQ2 potassium channel; O88943; CHO-K1 KCNQ2, FluxOR thallium flux fluorescence; stronger effect = higher value; B-score at 10 µM; 0.54% of 310,000 active; AID 2239;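 active means fluorescence ratio B-score at least 3 SD of library B-scores, with initial fluorescence B-score within 3 of them, cut at about 5.3 in these data; same plate scores as AID 2156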;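 further: B-score of peak minus minimum over baseline fluorescence ratio after K+ and Tl+ stimulus; positive B-score means potentiation of KCNQ2 with more thallium influx and brighter signal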
Of the large screens only hits and unclear results are named; the others gave an inactive call. Sampled rows, rich in hits. Any-hit rate of the full collection: about 1.6%.

c1ccc(-c2cc3c(N4CCN(c5ccccc5)CC4)ncnc3s2)cc1	KCNQ2 block -7.7
NNc1ccc2c(C(F)(F)F)cc(C(F)(F)F)nc2n1	none
CC(=O)c1ccc(NC(=S)N2CCCC(CO)C2)cc1 (configuration not stated)	KCNQ2 enhance 13
CCOc1ccccc1NC(=O)C(NCCc1ccc(OC)cc1)c1ccccc1 (configuration not stated)	none (no result: KCNQ2 enhance)
CC(C)c1c(O)nc(SCCN(C)C)[nH]c1=O	none
Cc1cccc(N2CCN(C(=O)CCC(=O)N3CC(C)Oc4ccccc43)CC2)c1C (configuration not stated)	KCNQ2 block -5.9
CCCN(CC(=O)Nc1ccccc1OC)C(=O)CSc1nc(C)cc(C)n1	none
N/C(=N\OC(=O)CC1CCCCC1)c1cccc([N+](=O)[O-])c1	KCNQ2 enhance 10
COCCn1cc(C(=O)N2CCCC(C)C2)c2c3ccccc3n(C)c2c1=O (configuration not stated)	KCNQ2 block -6.6
COc1ccccc1NC(=O)C(=O)NCC(c1ccco1)N1CCc2ccccc2C1 (configuration not stated)	none (no result: KCNQ2 enhance)
CN(C)c1ccc(-c2nc3cnccn3c2Nc2ccc3c(c2)OCCO3)cc1	KCNQ2 block -6.4
CCC(=O)N1CCc2cc(S(=O)(=O)N3CCCC3)ccc21	none
O=C(COC(=O)C1(c2ccc(F)cc2)CCCC1)N1CCOCC1	none
CC(C)Oc1cccc(-c2cc(C(=O)N3CCN(c4ncccn4)CC3)c3ccccc3n2)c1	KCNQ2 block -7.15
Cc1[nH][nH]c(=O)c1C(c1ccc(-c2cccc(C(=O)O)c2)o1)c1c(C)[nH][nH]c1=O	none (no result: KCNQ2 enhance)
Cc1ccc(NC(=O)N(Cc2ccco2)Cc2cc3cc(C)cc(C)c3nc2Cl)cc1	KCNQ2 block -6.78
Cc1nc(NC(=O)CSc2nc3ccccc3s2)sc1C(=O)N(C)C	none
Cc1sc(NC(=O)CCCCC(=O)Nc2sc(C)c(C)c2C(=O)O)c(C(=O)O)c1C	none (no result: KCNQ2 enhance)
CC1(c2cccc(Br)c2)NC(=O)N(CC(=O)Nc2cccnc2Cl)C1=O (configuration not stated)	none
CC(C)(C)C1CCC(=NNc2nc3ccccc3[nH]2)CC1 (configuration not stated)	KCNQ2 block -5.8
Cc1cc(C)nc(NCC(O)CNc2ccccc2C)n1 (configuration not stated)	none
CO/N=C/c1cc([N+](=O)[O-])ccc1Sc1ccc(C)cc1	KCNQ2 block -7.42
COCCN1CN(S(=O)(=O)c2cccc(Cl)c2)c2nc3ccccc3nc21	none (no result: KCNQ2 enhance)
CC(=O)NCCN=C(C)c1sc2ccccc2c1O	none
CCCCc1nc2ccccc2c(=O)n1NC(=O)c1c(O)c2c(n(CC(C)C)c1=O)CCCC2	none (no result: KCNQ2 enhance)
CC(NC1CCCC1)c1ccccc1 (configuration not stated)	none
CC(C)(C)n1nnnc1C(c1cccnc1)N1CCN(c2cccc(C(F)(F)F)c2)CC1 (configuration not stated)	none
Cc1ccc(CNc2ccc3c(c2)OCO3)cc1	none (no result: KCNQ2 enhance)
Cc1nc2ccccc2c(=O)n1NC(=O)c1ccc(Cl)cc1	none
CN(CC(=O)Nc1cccc(F)c1)C(=O)c1ccccc1CCc1ccccc1	KCNQ2 block -6.2
CCC(C)(C)n1nnnc1C(c1cccc(C#N)c1)N1CCN(c2cc(C)ccc2C)CC1 (configuration not stated)	KCNQ2 block -5.84
O=C(Nc1ccccc1N1CCN(c2ccccc2)CC1)c1ccccc1	none
CCCCC1=CC2=CC(=O)C(C)(OC(=O)CC)C(=O)C2=CN1CC(C)C (configuration not stated)	none (no result: KCNQ2 enhance)
Cc1noc(C)c1S(=O)(=O)N(CC(=O)NC1CCC(C)CC1)c1ccc(C(C)C)cc1 (configuration not stated)	KCNQ2 block -7.12
O=C(CCNc1ccc(Cc2ccncc2)cc1)c1cccc([N+](=O)[O-])c1	none (no result: KCNQ2 enhance)
O=C(COC(=O)CCSc1ccc(Cl)cc1)NCCc1ccccc1	none (no result: KCNQ2 enhance)
O=C(c1cc([N+](=O)[O-])ccc1Cl)N1CCN(c2ccc([N+](=O)[O-])cc2)CC1	KCNQ2 block -6.9
COc1ccccc1C(=O)NC(=S)NNC(=O)c1sc2ccccc2c1Cl	KCNQ2 enhance 23
Cn1c(=O)c2c(ncn2CC(=O)N/N=C/C=C/c2ccccc2)n(C)c1=O	none
CCOC(=O)Cc1csc(NC(=S)NC(=O)c2ccccc2Br)n1	KCNQ2 enhance 9.6
COc1ccccc1OCC(=O)N/N=C1\CCCCc2ccccc21	KCNQ2 block -7.1
CCOC(=O)N1CCC(c2cc(=O)n3[nH]cc(C(=O)OC)c3n2)CC1	none (no result: KCNQ2 enhance)
COc1ccc(CNC(=O)C2CCN(c3nc(-c4ccccc4)nc4c3CCC4)CC2)cc1	none (no result: KCNQ2 enhance)
COc1cc(C(=O)NC(=S)Nc2ccccc2N2CCOCC2)cc(OC)c1OC	none (no result: KCNQ2 enhance)
Cn1c(OCc2cccnc2)nc2c1c(=O)n(Cc1ccc(Cl)cc1)c(=O)n2C	none (no result: KCNQ2 enhance)
COc1cccc(/C=N/NC(=O)c2c(-c3ccccc3)noc2C)c1OC	KCNQ2 block -7.32
CCN(c1ccccc1)S(=O)(=O)c1cc(C(=O)Nc2ccc(Br)cc2)ccc1F	KCNQ2 block -6.2
CC(C)CC(=O)/C=C/n1c(=S)oc2ccccc21	none
Cc1ccc2nc(-c3ccc(N4C(=O)CC(N5CCN(CCO)CC5)C4=O)cc3)sc2c1 (configuration not stated)	KCNQ2 block -6.3
O=S(=O)(c1ccc(Oc2ccc(Cl)cc2)c(S(=O)(=O)N2CCCCC2)c1)N1CCCCC1	KCNQ2 block -7.2
CCOC(=O)c1c(N)sc2c1CCC(C)C2 (configuration not stated)	none
COc1cccc(/C=C/C(=O)OCC(=O)N2CCN(S(=O)(=O)c3ccc(Cl)cc3)CC2)c1	none
Cc1ccc2c(c1)N(C(=O)CCC(=O)N1CCN(c3ccccc3)CC1)CCO2	none
O=C(NC(=S)Nc1cccc2cc(O)ccc12)c1ccccc1Br	none (no result: KCNQ2 enhance)
CCCOc1ccc(C(=O)N/N=C/c2c[nH]c3ccc(Br)cc23)cc1	none
O=C(CSC1=NS(=O)(=O)c2cc(F)ccc2N1)Nc1ccccc1	none (no result: KCNQ2 enhance)
O=C(NCC1CCCO1)c1cc(-c2ccccc2)nc2ccc(Br)cc12 (configuration not stated)	KCNQ2 block -7.4
Cc1ccc(NC(=O)CSc2nccn2C)cc1F	none
COc1ccc(-c2oc3ccccc3c(=O)c2OCC(=O)O)cc1	none
O=C(Nc1ccccc1Cl)Oc1ccc(Cl)cc1Cl	none
CCOc1cccc(N(C(=O)CCC(=O)Nc2cc(C)on2)C(C(=O)NC(C)(C)C)c2ccc(OC)cc2)c1 (configuration not stated)	none (no result: KCNQ2 enhance)
CC1CCc2c(sc3nn[nH]c(=O)c23)C1 (configuration not stated)	none
CC1CCCC(NC(=O)COC(=O)Cc2ccc(Br)cc2)C1C (configuration not stated)	none
COCCn1c(SCc2cccc([N+](=O)[O-])c2)nc2ccccc2c1=O	none (no result: KCNQ2 enhance)
CCOC(=O)/C(=C\c1ccc(Cl)cc1)c1nc2sc(C)c(C)c2c(=O)[nH]1	KCNQ2 block -6.93
Cc1ccc(S(=O)(=O)N(C)Cc2ccc(-c3nnco3)cc2)cc1	none
Cc1cccc(NCc2ccccc2OCc2ccccc2F)c1	KCNQ2 block -5.5
CCc1ccccc1NS(=O)(=O)c1c(C(=O)N2CCCCCC2)c(C)n(C)c1C	none
O=C(O)c1ccccc1/C=N/Nc1nc(N2CCCCC2)nc(N2CCCCC2)n1	none (no result: KCNQ2 enhance)
COc1cccc(-c2cc(C(=O)Nc3cccnc3)c3ccccc3n2)c1	none (no result: KCNQ2 enhance)
CC(C)c1ccc(-c2cc(C(=O)N3CCOCC3)c3cc(Br)ccc3n2)cc1	KCNQ2 block -6
Cc1ccc(NC(=S)NCC(C)CSc2ccc(Cl)cc2)cc1 (configuration not stated)	KCNQ2 enhance 13
NS(=O)(=O)Oc1ccccc1	none
Cc1cc(C)c(S(=O)(=O)N2CCCc3ccccc32)c(C)c1	none (no result: KCNQ2 enhance)
Cc1cc(C(=O)N/N=C/c2ccc3c(c2)OCO3)c(C)o1	none
O=C(COC(=O)/C=C/c1ccccc1)Nc1ccccc1Br	none (no result: KCNQ2 enhance)
CC(=O)N1N=C(c2cccs2)CC1c1cc2cc(C)ccc2nc1Cl (configuration not stated)	none
